Compound activity: PubChem BioAssay, National Center for Advancing Translational Sciences (NCATS)
The sample as a whole holds a higher share of hits than the screen did.
Methyltransferases – Primary Screen for Target Class Profiling of Small Molecule Inhibitors of Methyltransferases. calls only at 40 µM. purified enzyme, MTase-Glo SAH luminescence; stronger effect = lower value. 3.9% of 25,000 active. AID 1745853, 2022; call rule not given here
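Each enzyme was assayed with SAM and its substrate. SAH formation detected by MTase-Glo luminescence; single-point 40 uM screen[…].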
Calls only; - = inactive; + = active, no number.

SMILES | Methyltransferases
O=C(CCc1nnc2n(CCc3ccccc3)c(=O)c3ccccc3n12)N1CCN(c2ccc(Cl)cc2)CC1 | -
CCCn1c(=O)c2ccc(C(=O)NC(C)C)cc2n2c(=O)n(CC(=O)Nc3ccccc3F)nc12 | -
COC(=O)c1cccc(NC(=O)N2Cc3c(sc4c3CCCC4)-n3cccc3C2c2cccc(F)c2)c1 (stereo not drawn) | -
O=C(CCc1nnc2n(Cc3ccc(F)cc3)c(=O)c3ccccc3n12)NCCN1CCOCC1 | -
CCOCCCNC(=O)c1cc2c(=O)[nH]c(-c3ccccc3)cn2n1 | -
CN(C)C/C=C(/c1ccc(Br)cc1)c1cccnc1 | +
CCOC(=O)[C@@H](N)Cc1ccc(-c2cc(O[C@H](c3ccc(Cl)cc3-n3ccc(C)n3)C(F)(F)F)nc(N)n2)cc1 | +
Cc1ccccc1CCN1C(=O)c2ccc(-c3ccco3)n2CC1(C)C(=O)NC1CCCCCCC1 (stereo not drawn) | -
Cn1cc(-c2cnn3c(N)c(Br)c([C@@H]4CCCNC4)nc23)cn1 | +
CN(C)C/C=C/C(=O)Nc1cc2c(Nc3ccc(F)c(Cl)c3)ncnc2cc1O[C@H]1CCOC1 | +
CCCCNC(=O)C(C)n1ccc2cc(S(=O)(=O)N3CCCC3)ccc21 (stereo not drawn) | -
Cn1c(=O)c2ccc(C(=O)NC3CCCCC3)cc2n2c(SCc3ccccc3)nnc12 | -
CC1(C(=O)NC2CCCCCC2)Cn2c(cc3sccc32)C(=O)N1c1ccc(Cl)cc1 (stereo not drawn) | -
COc1ccc(OC)c2c1cc1n2CC(C)(C(=O)NC2CCCC2)N(Cc2ccccc2)C1=O (stereo not drawn) | -
COc1ccc(C(=O)NCCc2ncc(C)n2C2CC2)cn1 | -
COc1ccc(-c2cc(=O)oc3cc(OCC(=O)Nc4ccc5c(c4)OCO5)ccc23)cc1 | -
Cc1cc(=O)oc2c(C=O)c(O)ccc12 | +
C=CC(=O)N1CCN(C(=O)c2cc(-c3cc(Cl)ccc3Cl)c(Cl)cc2OC)CC1 | +
Nc1ncnc2c1ncn2[C@@H]1O[C@H](CO)[C@@H](O)[C@H]1O | -
Cn1c(=O)n(C)c2cc(S(=O)(=O)NCC3CCCO3)ccc21 (stereo not drawn) | -
O=S(=O)(c1cccc(-c2nc(-c3ccccc3)no2)c1)N1CCc2ccccc21 | -
Cc1cc2c(cc3n2CC(C)(C(=O)NC2CCCCC2)N(Cc2ccco2)C3=O)o1 (stereo not drawn) | -
CN(C)CCC=C1c2ccccc2CCc2ccccc21 | +
O=C(Cn1nc2n(CCc3ccccc3)c(=O)c3ccccc3n2c1=O)Nc1cccc(Cl)c1 | -
CC1(C(=O)NC2CCCC2)Cn2c(cc3ccccc32)C(=O)N1Cc1ccco1 (stereo not drawn) | -
SMILES | Methyltransferases
CN1C(=O)c2cc(NC(=O)c3ccc(Cl)cc3)ccc2N2CCN=C12 | -
O=C(Nc1cccc(F)c1)N1CCn2cccc2C1Cc1ccccc1 (stereo not drawn) | -
CCCn1c(=O)c2ccc(C(=O)NC3CCCCC3)cc2n2c(=O)n(CC(=O)c3ccc(OC)cc3)nc12 | -
COc1c(O)cc2c(c1O)[C@@H]1O[C@H](CO)[C@@H](O)[C@H](O)[C@H]1OC2=O | +
O=c1cc(-c2ccccc2)oc2c(O)c(O)ccc12 | -
CC(C)CC(=O)OC[C@H]1O[C@@](COC(=O)CC(C)C)(O[C@H]2O[C@H](CO)[C@@H](O)[C@H](O)[C@H]2OC(=O)CC(C)C)[C@@H](OC(=O)CC(C)C)[C@@H]1O | -
CN1C(=O)c2cc(C(=O)NCCCN3CCCC3=O)nn2CC1(C)C(=O)NCc1ccc(F)cc1 (stereo not drawn) | -
CCc1cccc(NC(=O)Cn2c(=O)oc3cc(S(=O)(=O)N4CC(C)CC(C)C4)ccc32)c1 (stereo not drawn) | -
COC(=O)c1ncn2c1C(=O)N(C1CC1)C(C)(C(=O)NCc1ccccc1)C2 (stereo not drawn) | -
NCC(O)(CS(=O)(=O)O)c1ccc(Cl)cc1 (stereo not drawn) | -
COc1ccc(NC(=O)CCc2nnc3n(CCc4ccccc4)c(=O)c4ccccc4n23)cc1 | -
CN1CCCN(C(=O)c2ccccc2F)c2ccccc21 | -
CCCN(C)C(=O)CCc1ccnc(N2CCOCC2)c1 | -
COc1ccc(OC)c2c1cc1n2CC(C)(C(=O)NC2CCCCC2)N(Cc2ccccc2C)C1=O (stereo not drawn) | -
O=C1CC(C(=O)Nc2cccc(Cl)c2)n2ncnc2N1 (stereo not drawn) | -
CS(=O)(=O)NC1CCN(c2cc(C3CC(N)C3)nc(N)n2)CC1 (stereo not drawn) | -
COc1cccc(C(=O)N2CCN(C(=O)COc3cccc(C)c3)CC2)c1OC | -
CC1CCC(NC(=O)CCCc2nnc3n4nc(-c5ccccc5)nc4c4ccccc4n23)CC1 (stereo not drawn) | -
CC1CCC(NC(=O)C2c3cccn3CC(=O)N2CCC2=CCCCC2)CC1 (stereo not drawn) | -
